Results published in PubChem BioAssay AID1159580 (chemical genetic matrix, 2015).
Several values for one entry are separate records, joined by “and”; a condition that tells them apart may be missing. Equal values may be shown once. Screen size: about 5,500 compounds; about 2,000 (36%) were called active. Inconclusive results (about 18%) are left out. Rule as the data show it: active = normalized growth mostly below about 0.91 (no sharp cut-off); inconclusive = no clear call, values can overlap the other calls; inactive = mostly above about 0.92. The list shows a part of the results.

Assay: chemical genetic growth profiling, strain panel (AID 1159580);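 also: tested at 20 µM; growth read once vehicle control cultures reached saturation at 30 °C; 1 = growth at the plate median or of vehicle wells; lower values mean less growth of the strain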
Conditions: S. cerevisiae deletion strains, growth OD

Measured: normalized growth

C=CC(C1=CC(=O)C(OC)=CC1=O)c1ccc(OC)cc1 (stereo unspecified)
inactive: locus YAL013W, strain DEP1, active compounds read low 0.956 | locus YBR021W, strain FUR4, active compounds read low 0.957 | locus YBR171W, strain sec66, active compounds read low 0.983 | locus YBR229C, strain ROT2, active compounds read low 0.968 | locus YCL029C, strain bik1, active compounds read low 0.917 | locus YCL061C, strain MRC1, active compounds read low 0.981 | locus YCR088W, strain abp1, active compounds read low 0.983 | locus YDL005C, strain med2, active compounds read low 1.01 | locus YDL035C, strain GPR1, active compounds read low 0.896 | locus YDL040C, strain nat1, active compounds read low 0.975 | locus YDL074C, strain BRE1, active compounds read low 0.827 | locus YDL101C, strain DUN1, active compounds read low 0.939 | locus YDL134C, strain PPH21, active compounds read low 0.961 | locus YDL185W, strain tfp1, active compounds read low 0.976 | locus YDR001C, strain nth1, active compounds read low 0.982 | locus YDR150W, strain NUM1, active compounds read low 0.985 | locus YDR297W, strain sur2, active compounds read low 0.934 | locus YDR334W, strain swr1, active compounds read low 0.918 | locus YDR335W, strain msn5, active compounds read low 0.94 | locus YEL037C, strain rad23, active compounds read low 0.946 | locus YEL061C, strain CIN8, active compounds read low 0.982 | locus YER110C, active compounds read low 0.905 | locus YER111C, strain swi4, active compounds read low 0.984 | locus YER155C, strain BEM2, active compounds read low 0.973 | locus YGL078C, strain dbp3, active compounds read low 0.978 | locus YGL167C, strain pmr1, active compounds read low 0.978 | locus YGL227W, strain vid30, active compounds read low 0.993 | locus YGL248W, strain PDE1, active compounds read low 0.948 | locus YGR078C, strain PAC10, active compounds read low 0.875 | locus YGR229C, strain SMI1, active compounds read low 0.812 | locus YGR252W, strain gcn5, active compounds read low 0.77 | locus YHR027C, strain rpn1, active compounds read low 0.948 | locus YHR030C, strain SLT2, active compounds read low 0.957 and 1 | locus YHR079C, strain IRE1, active compounds read low 1.03 | locus YHR094C, strain hxt1, active compounds read low 0.947 | locus YHR129C, strain ARP1, active compounds read low 0.939 | locus YIL066C, strain RNR3, active compounds read low 0.879 | locus YIL073C, strain SPO22, active compounds read low 0.929 | locus YIL125W, strain kgd1, active compounds read low 0.952 | locus YJL092W, strain hpr5, active compounds read low 0.948 | locus YJL095W, strain BCK1, active compounds read low 0.894 and 1.04 | locus YJL115W, strain asf1, active compounds read low 0.973 | locus YJL134W, strain LCB3, active compounds read low 0.967 | locus YJL154C, strain vps35, active compounds read low 0.96 | locus YJL168C, strain set2, active compounds read low 0.947 | locus YJL187C, strain SWE1 (second series), active compounds read low 0.933
active: locus YAL021C, strain ccr4, active compounds read low 0.873 | locus YAL026C, strain drs2, active compounds read low 0.765 | locus YAL030W, strain snc1, active compounds read low 0.893 | locus YBL061C, strain skt5, active compounds read low 0.872 | locus YBR009C, strain hhf1, active compounds read low 0.661 | locus YBR023C, strain chs3, active compounds read low 0.853 | locus YBR231C, strain swc5, active compounds read low 0.854 | locus YBR279W, strain paf1, active compounds read low 0.883 | locus YCL011C, strain gbp2, active compounds read low 0.857 | locus YCL016C, strain dcc1, active compounds read low 0.81 | locus YCL069W, strain vba3, active compounds read low 0.911 | locus YDL192W, strain arf1, active compounds read low 0.871 | locus YDR069C, strain doa4, active compounds read low 0.889 | locus YDR101C, strain arx1, active compounds read low 0.906 | locus YDR137W, strain rgp1, active compounds read low 0.596 | locus YDR159W, strain sac3, active compounds read low 0.813 | locus YDR162C, strain NBP2, active compounds read low 0.801 | locus YDR195W, strain ref2 1.16 [resistant] | locus YDR318W, strain mcm21, active compounds read low 0.843 | locus YDR388W, active compounds read low 0.601 | locus YDR392W, strain spt3, active compounds read low 0.23 | locus YDR502C, strain sam2, active compounds read low 0.893 | locus YEL003W, strain gim4, active compounds read low 0.803 | locus YEL061C, strain CIN8 (second series), active compounds read low 0.876 | locus YER015W, strain faa2, active compounds read low 0.906 | locus YER016W, strain bim1, active compounds read low 0.912 | locus YER155C, strain BEM2 (second series), active compounds read low 0.476 | locus YER167W, strain BCK2, active compounds read low 0.829 | locus YFR010W, strain ubp6, active compounds read low 0.887 | locus YGL086W, strain mad1, active compounds read low 0.87 | locus YGL173C, strain kem1, active compounds read low 0.853 | locus YGL240W, strain doc1, active compounds read low 0.743 | locus YGL253W, strain hxk2, active compounds read low 0.813 | locus YGR135W, strain pre9, active compounds read low 0.856 | locus YHR013C, strain ard1, active compounds read low 0.6 | locus YHR079C, strain IRE1 (second series), active compounds read low 0.893 | locus YHR142W, strain chs7, active compounds read low 0.637 | locus YHR200W, strain rpn10, active compounds read low 0.907 | locus YIR030C, strain dcg1, active compounds read low 0.882 | locus YJL095W, strain BCK1 (second series), active compounds read low 0.809 | locus YJL129C, strain trk1, active compounds read low 0.868 | locus YJL164C, strain tpk1, active compounds read low 0.759 | locus YJL166W, strain qcr8, active compounds read low 0.588 | locus YJL187C, strain SWE1, active compounds read low 0.841 | locus YJR043C, strain POL32, active compounds read low 0.832
